PubChem BioAssay (EPA / NIEHS)
The source made the active and inactive calls. Rule for the calls: active = hit-call score of the fitted dose curve at least 0.9, where 1 is the maximum; inactive = score below 0.9.

Legend:
[1] = molecular target: Paired box protein Pax-6 (Homo sapiens) (UniProt P26367); experiment: ATG_Pax6_CIS: Attagene CIS-FACTORIAL HepG2 Assay for human Paired Box 6 (PAX6) (AID 2282956); details: HepG2 CIS-FACTORIAL PAX6 reporter transcription, RNA readout; actives raise or lower the signal
Paired box protein Pax-6 (Homo sapiens), sequence (P26367 whole entry, looked up): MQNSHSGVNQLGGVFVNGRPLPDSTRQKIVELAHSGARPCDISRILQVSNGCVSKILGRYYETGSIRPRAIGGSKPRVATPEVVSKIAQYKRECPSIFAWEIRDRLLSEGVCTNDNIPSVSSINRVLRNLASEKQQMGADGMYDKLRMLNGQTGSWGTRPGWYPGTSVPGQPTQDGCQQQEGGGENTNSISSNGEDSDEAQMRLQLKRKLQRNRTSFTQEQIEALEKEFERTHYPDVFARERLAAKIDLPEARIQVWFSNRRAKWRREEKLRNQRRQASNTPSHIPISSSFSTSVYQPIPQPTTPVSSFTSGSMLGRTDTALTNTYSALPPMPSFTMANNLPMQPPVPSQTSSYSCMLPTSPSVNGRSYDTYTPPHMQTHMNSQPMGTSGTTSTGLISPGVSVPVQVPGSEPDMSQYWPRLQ
Outline: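 After twenty-four hours of chemical exposure, transfected HepG2 cells are harvested for RNA. Cis-promoter reporter transcripts are amplified, fluorescently labelled and sized by capillary electrophoresis, with gain and loss of signal scored against DMSO.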

[2] = ATG_PXRE_CIS: Attagene CIS-FACTORIAL HepG2 Assay for human Pregnane X Receptor Element (PXRE) (AID 2282957); details: HepG2 Attagene CIS-FACTORIAL PXRE reporter, mRNA; actives raise or lower the signal
Outline: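 Cells: HepG2, transiently transfected reporter units under cis promoter control. Exposure: 24 h. Detection: reporter mRNA via RT-PCR/CE fluorescence; bidirectional fitting, DMSO-referenced.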

[3] = ATG_Sox_CIS: Attagene CIS-FACTORIAL HepG2 Assay for human SRY-box transcription factor (SOX) (AID 2282960); details: HepG2 Attagene cis-factorial SOX reporter, mRNA; actives raise or lower the signal
Outline: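 Reporter transcripts, measured by RT-PCR and capillary electrophoresis of labelled fragments, report endogenous SOX transcription factor activity. Transiently transfected human HepG2 cells receive chemical for 24 h; changes in either direction are fitted relative to DMSO.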

[4] = molecular target: Transcription factor Sp1 (Homo sapiens) (UniProt P08047); experiment: ATG_Sp1_CIS: Attagene CIS-FACTORIAL HepG2 Assay for human Specificity Protein 1 (Sp1) (AID 2282961); details: HepG2 Sp1 cis-reporter transcription, actives raise or lower the signal
Transcription factor Sp1 (Homo sapiens), sequence (P08047 whole entry, looked up): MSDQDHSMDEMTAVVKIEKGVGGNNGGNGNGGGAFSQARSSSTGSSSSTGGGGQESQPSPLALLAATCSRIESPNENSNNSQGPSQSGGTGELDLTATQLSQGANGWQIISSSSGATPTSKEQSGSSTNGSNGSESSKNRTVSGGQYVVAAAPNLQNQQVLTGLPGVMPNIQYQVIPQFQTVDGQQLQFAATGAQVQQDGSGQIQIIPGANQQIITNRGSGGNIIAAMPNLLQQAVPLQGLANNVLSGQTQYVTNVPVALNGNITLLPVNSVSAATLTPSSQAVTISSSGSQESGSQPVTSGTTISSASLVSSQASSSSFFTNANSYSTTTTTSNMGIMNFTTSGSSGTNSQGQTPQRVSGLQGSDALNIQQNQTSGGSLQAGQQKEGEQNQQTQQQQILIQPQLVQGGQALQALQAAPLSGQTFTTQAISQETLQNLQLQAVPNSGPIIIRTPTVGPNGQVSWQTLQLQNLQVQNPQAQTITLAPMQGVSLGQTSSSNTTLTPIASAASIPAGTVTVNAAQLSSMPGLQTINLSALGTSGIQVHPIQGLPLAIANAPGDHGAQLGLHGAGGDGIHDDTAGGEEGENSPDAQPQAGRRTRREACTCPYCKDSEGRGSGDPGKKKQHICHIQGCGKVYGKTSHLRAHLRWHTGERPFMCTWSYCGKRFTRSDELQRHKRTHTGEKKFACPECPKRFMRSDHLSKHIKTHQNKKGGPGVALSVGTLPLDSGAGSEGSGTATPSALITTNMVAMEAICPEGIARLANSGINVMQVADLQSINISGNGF
Outline: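 Read-out is reporter transcript level, measured by RT-PCR and fluorescent capillary electrophoresis after 24 h chemical treatment. System: transiently transfected HepG2 cells reporting endogenous transcription factor activity; gain or loss fitted against DMSO baseline.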

[5] = ATG_SREBP_CIS: Attagene CIS-FACTORIAL HepG2 Assay for human Sterol Regulatory Element Binding (SREBP) (AID 2282962); details: HepG2 Attagene cis-factorial SREBP reporter, mRNA; actives raise or lower the signal
Outline: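 Twenty-four hours after chemical dosing of transfected HepG2 cultures, reporter RNA was converted to cDNA, amplified, end-labelled with 6-FAM and resolved by capillary electrophoresis. Responses were fitted relative to DMSO.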

[6] = molecular target: Signal transducer and activator of transcription 3 (Homo sapiens) (UniProt P40763); experiment: ATG_STAT3_CIS: Attagene CIS-FACTORIAL HepG2 Assay for human Signal Transducer and Activator of Transcription 3 (STAT3) (AID 2282963); details: HepG2, Attagene cis-factorial STAT3 reporter transcription; actives raise or lower the signal
Signal transducer and activator of transcription 3 (Homo sapiens), sequence (P40763 whole entry, looked up): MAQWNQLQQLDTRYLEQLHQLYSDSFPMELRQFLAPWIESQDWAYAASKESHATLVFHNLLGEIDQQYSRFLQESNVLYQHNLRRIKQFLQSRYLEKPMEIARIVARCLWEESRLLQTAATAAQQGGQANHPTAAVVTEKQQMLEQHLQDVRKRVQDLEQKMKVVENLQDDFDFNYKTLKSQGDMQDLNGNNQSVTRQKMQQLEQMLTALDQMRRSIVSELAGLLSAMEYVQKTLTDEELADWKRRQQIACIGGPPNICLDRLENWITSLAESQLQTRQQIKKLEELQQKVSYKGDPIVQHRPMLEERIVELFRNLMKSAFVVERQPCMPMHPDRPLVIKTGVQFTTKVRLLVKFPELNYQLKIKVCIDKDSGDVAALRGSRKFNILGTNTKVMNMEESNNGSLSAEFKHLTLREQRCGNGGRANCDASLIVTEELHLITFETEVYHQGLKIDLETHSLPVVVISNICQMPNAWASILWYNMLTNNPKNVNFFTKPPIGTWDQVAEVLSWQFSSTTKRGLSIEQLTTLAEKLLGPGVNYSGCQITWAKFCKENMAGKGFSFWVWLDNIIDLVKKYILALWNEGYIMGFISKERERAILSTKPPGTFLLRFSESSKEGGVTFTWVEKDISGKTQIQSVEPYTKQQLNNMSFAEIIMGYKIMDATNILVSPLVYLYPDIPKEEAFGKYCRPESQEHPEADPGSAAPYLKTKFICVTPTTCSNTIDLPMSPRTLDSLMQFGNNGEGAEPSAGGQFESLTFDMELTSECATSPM
Outline: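 HepG2 cells transiently transfected with cis-element-driven multiple reporter transcription units; after 24 h chemical exposure, reporter mRNA measured by RT-PCR, 6-FAM primer-extension labelling, HpaI digestion and capillary electrophoresis. Bidirectional fitting versus DMSO baseline.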

[7] = ATG_TA_CIS: Attagene CIS-FACTORIAL HepG2 Assay for human TA Basal Promoter (AID 2282964); details: HepG2 Attagene CIS-factorial TA basal promoter reporter; actives raise or lower the signal
Outline: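 HepG2 cells transiently transfected with multiple reporter units under cis promoter elements, reporting endogenous transcription factor activity; this endpoint tracks the TA basal promoter as background control. Reporter mRNA after 24 h dosing measured by RT-PCR/capillary electrophoresis; bidirectional fits versus DMSO.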

[8] = ATG_TCF_b_cat_CIS: Attagene CIS-FACTORIAL HepG2 Assay for human T-Cell-Factor with beta-catenin (TCF/b-cat) (AID 2282965); details: HepG2 TCF/beta-catenin cis-reporter transcription, actives raise or lower the signal
Outline: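 Using capillary electrophoresis as the read-out, labelled reporter cDNA fragments from transiently transfected HepG2 were sized and quantified. Exposure lasted 24 hours; activity in either direction was referenced to DMSO.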

[9] = ATG_RORE_CIS: Attagene CIS-FACTORIAL HepG2 Assay for human RAR-related Orphan Receptor Element (RORE) (AID 2282959); details: HepG2 Attagene cis-factorial RORE reporter, mRNA; actives raise or lower the signal
Outline: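 RORE reporter transcripts reflecting endogenous factor activity were read after 24 h compound exposure of transfected HepG2 cells, using reverse transcription, PCR, fluorescent labelling and capillary electrophoresis sizing. Gain or loss fitted against DMSO.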

[10] = ATG_PPRE_CIS: Attagene CIS-FACTORIAL HepG2 Assay for human Peroxisome Proliferator-activated Response Element (PPRE) (AID 2282958); details: HepG2 PPRE cis-element reporter, Attagene transcription factor profiling; actives raise or lower the signal
Outline: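 Endogenous PPRE-driven transcription is measured in HepG2 cells carrying transfected multi-reporter constructs. Reporter transcripts are quantified by RT-PCR, HpaI digestion and capillary electrophoresis 24 h after dosing. DMSO baseline, bidirectional fit.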

Measured: AC50

Cc1ccccc1C=O
active: [2] 38.2 µM
not listed: [9] | [10]
inactive: all other assays above

CCN(CC)CCOC(=O)c1ccc(N)cc1
active: [2] 45.9 µM
not listed: [9] | [10]
inactive: all other assays above

C=C[Si](OCC)(OCC)OCC
active: [2] 5.48 µM
not listed: [4] | [9] | [10]
inactive: all other assays above

Sc1nc(S)nc(S)n1
not listed: [4] | [10]
inactive: all other assays above

CC[C@]12CCCN3CCc4c(n(c5ccccc45)[C@@](O)(C(=O)OC)C1)[C@@H]32
active: [2] 7.96 µM
not listed: [9] | [10]
inactive: all other assays above

CCCCCCCCCCCCOCCO
active: [4] 49.9 µM | [5] 49.1 µM
not listed: [9] | [10]
inactive: all other assays above

C=CC(=O)NCOCC(C)C
active: [2] 21 µM
not listed: [9] | [10]
inactive: all other assays above

C=CC(=O)OCCn1c(=O)n(CCOC(=O)C=C)c(=O)n(CCOC(=O)C=C)c1=O
active: [1] 15.7 µM | [6] 27 µM | [8] 9.02 µM
not listed: [4] | [10]
inactive: all other assays above

CCCCCCOC(=O)CCCCC
not listed: [9] | [10]
inactive: all other assays above

CC(=O)OCCOC(C)=O
active: [2] 82.2 µM
not listed: [3] | [10]
inactive: all other assays above

CC(C#N)(CCC(=O)O)N=NC(C)(C#N)CCC(=O)O (configuration not stated)
active: [2] 26.2 µM
not listed: [9] | [10]
inactive: all other assays above

CCc1ccc(C=O)cc1
not listed: [9] | [10]
inactive: all other assays above

CNC[C@H](O)c1cccc(O)c1
active: [2] 34.2 µM
not listed: [9] | [10]
inactive: all other assays above

O=C(O)C[C@H](O)C[C@H](O)/C=C/c1c(C2CC2)nc2ccccc2c1-c1ccc(F)cc1
active: [2] 4.9 µM | [5] 0.0712 µM
not listed: [9] | [10]
inactive: all other assays above

C=C(C)C1CCC(C)CC1O (configuration not stated)
not listed: [3] | [10]
inactive: all other assays above

CC(C)Oc1ccccc1O
active: [2] 39.4 µM
not listed: [3] | [10]
inactive: all other assays above

Cc1ccc(C(C)C)cc1O
active: [2] 14.2 µM
not listed: [3] | [9] | [10]
inactive: all other assays above

CC(CCO)CCCC(C)(C)O (configuration not stated)
not listed: [2] | [10]
inactive: all other assays above

O=C(O)c1cccc(C(F)(F)F)c1
not listed: [1]
inactive: all other assays above

CCCC[n+]1ccccc1
not listed: [2] | [10]
inactive: all other assays above

O=C(O)c1cccc([N+](=O)[O-])c1
not listed: [2] | [3] | [4]
inactive: all other assays above

CC(=O)OCc1ccc2c(c1)OCO2
not listed: [2] | [10]
inactive: all other assays above

C[C@]12CC[C@H]3[C@@H](CCC4=CC(=O)CC[C@@]43C)[C@@H]1CC[C@@H]2C(=O)CO
active: [1] 100 µM | [7] 61 µM | [8] 100 µM
not listed: [2]
inactive: all other assays above

CC[Si](OC(C)=O)(OC(C)=O)OC(C)=O
not listed: [2]
inactive: all other assays above

COc1ccc(NC(=O)CC(C)=O)cc1
not listed: [2]
inactive: all other assays above

Cc1cccc(C)c1[N+](=O)[O-]
not listed: [2]
inactive: all other assays above

COc1ccc(O)cc1
not listed: [2] | [9]
inactive: all other assays above

CNCCCC12CCC(c3ccccc31)c1ccccc12
inactive: [10] | [4] | [5] | [6] | [7]
active: [1] 17.4 µM | [8] 18.5 µM

CCc1c(C)cc(N)c(CC)c1N
not listed: [2]
inactive: all other assays above

CCCCCC=CCC(=O)OC
not listed: [2] | [10]
inactive: all other assays above

CC(=O)OCC=Cc1ccccc1
not listed: [2]
inactive: all other assays above

O=[N+]([O-])c1ccc(C=Cc2ccc([N+](=O)[O-])cc2S(=O)(=O)O)c(S(=O)(=O)O)c1
not listed: [2] | [3] | [10]
inactive: all other assays above

Clc1sc(Cl)c(Cl)c1Cl
not listed: [2]
inactive: all other assays above

C=CC(=O)OCCOCCOCC
active: [1] 68.4 µM
not listed: [2] | [10]
inactive: all other assays above

CC(O)C(C)O (configuration not stated)
not listed: [2] | [10]
inactive: all other assays above

CCC(=O)OCc1ccccc1
not listed: [2]
inactive: all other assays above

CC1(C)[C@H]2CC[C@]1(C)[C@H](O)C2
not listed: [2] | [10]
inactive: all other assays above

CCCOCC(C)O (configuration not stated)
not listed: [2]
inactive: all other assays above

O=C=NC1CCC(CC2CCC(N=C=O)CC2)CC1 (configuration not stated)
inactive: [1] | [4] | [5] | [7]
active: [10] 68.9 µM | [9] 69.6 µM | [6] 164 µM | [8] 69.3 µM

CC1CCC(C(C)(C)O)CC1 (configuration not stated)
not listed: [2]
inactive: all other assays above

C=C(C)C(=O)OCc1ccccc1
not listed: [3] | [9] | [10]
inactive: all other assays above

CCCCCCC#CC(=O)OC
not listed: [2] | [9]
inactive: all other assays above

CCCCCCCCCCCCN
active: [5] 18.1 µM
not listed: [2] | [9]
inactive: all other assays above

CN(C)CCOCCN(C)C
not listed: [2]
inactive: all other assays above

C[C@H]1C[C@H]2[C@@H]3CCC4=CC(=O)C=C[C@]4(C)[C@@]3(F)[C@@H](O)C[C@]2(C)[C@@]1(O)C(=O)COP(=O)(O)O
not listed: [2]
inactive: all other assays above

O=[N+]([O-])c1cc(C(F)(F)F)ccc1Cl
not listed: [2] | [10]
inactive: all other assays above

CC(=O)OCCC(C)CC(C)(C)C (configuration not stated)
not listed: [2] | [4] | [10]
inactive: all other assays above

CCCCCCCCCCCCCC(=O)O
active: [5] 54.9 µM
not listed: [3] | [9] | [10]
inactive: all other assays above

CCCCCCCCCCC(CO)CCCCCCCC (configuration not stated)
not listed: [2] | [4] | [9]
inactive: all other assays above

CN(C)CCCN
not listed: [2] | [10]
inactive: all other assays above

CC(=O)[C@H]1CC[C@H]2[C@@H]3CC=C4C[C@@H](O)CC[C@]4(C)[C@H]3CC[C@]12C
inactive: [1] | [5] | [6] | [7]
active: [8] 52.8 µM

NCCOCCO
not listed: [2] | [9] | [10]
inactive: all other assays above

CO[Si](C)(OC)c1ccccc1
not listed: [2]
inactive: all other assays above

C=CC(=O)OCC(O)COc1ccccc1 (configuration not stated)
active: [1] 41.2 µM | [3] 26.3 µM
not listed: [2] | [10]
inactive: all other assays above

CCCCCCCCCCCCN(CCCCCCCCCCCC)CCCCCCCCCCCC
not listed: [1]
inactive: all other assays above

O=c1[nH]nnc2ccccc12
not listed: [1]
inactive: all other assays above

CC(=O)Nc1ccc(C)cc1C
not listed: [1]
inactive: all other assays above

CCCCNC(=O)NS(=O)(=O)c1ccc(C)cc1
not listed: [1] | [3] | [9]
inactive: all other assays above
